The record followed here is PubChem BioAssay.

Molecules are shown by their SMILES.

The assay concerns the target Carbonic anhydrase 2 (Homo sapiens) (UniProt P00918). Description: compounds binding carbonic anhydrase 2 – biochemical, small-molecule microarray, Alexa647-labelled CAII, profiling panel (AID 1122). The following applies: CAII-A647 binding fluorescence, higher = more signal.
`Cc1ccccc1C(O)C1C=CC2C(=O)N(C)C(=O)C2N1N(c1ccccc1)c1ccccc1` (stereo not given) came in with a composite z-score of 0.833.
Consider `COc1ccc([Si](C)(C)[C@@H]2[C@@H](CC(=O)N(CCO)Cc3ccccc3)O[C@]3(C(=O)N(Cc4cccc(N5C(=O)c6cccc7cccc5c67)c4)c4ccccc43)[C@H]2C)cc1`, for which the composite z-score was -0.199.
Take `C=C[C@@H](COC(C)=O)N(C(=O)OC(C)(C)C)S(=O)(=O)c1ccc(Br)cc1`: the composite z-score came to 0.646.
`C=C(COC)/C(=C/C[C@H](OC(C)=O)c1ccc(OCCO)cc1)c1cc(C(=O)OC)ccc1OC`: the composite z-score was found to be 0.622.
`Cc1ccc(S[C@]2(C(=O)NCC(F)(F)F)CC(=O)N(Cc3ccccc3C(F)(F)F)[C@@H]2c2ccc(CO)cc2I)cc1`: the composite z-score turned out to be 0.968.
Turning to `COC(=O)[C@@]1(Cc2ccc(F)cc2)[C@H]2c3cc(C(=O)N4CCCC4)n(CCc4ccc(O)c(O)c4)c3C[C@H]2CN1C(=O)c1ccccc1`, the composite z-score was determined as 0.83.
`COCCOC(=O)N1C(=O)[C@@]2(c3cc(C#CCC(C(=O)OC)C(=O)OC)ccc31)[C@H](C(=O)N1CCc3cc(OC)c(OC)cc3C1)[C@H]1C(=O)O[C@H](c3ccccc3)[C@H](c3ccccc3)N1[C@@H]2c1ccc(OCCO)cc1` returned a composite z-score of 0.357.
With `COc1ccc(CCN2C(=O)[C@@]3(Cc4ccccc42)c2ccccc2C(=O)N(Cc2ccccc2OC)[C@H]3c2ccc(CO)cc2)cc1` the figure was 0.162; with `CN(C)CCCNC(=O)[C@@]1(c2ccc([N+](=O)[O-])cc2)CC(=O)N(CC23CC4CC(CC(C4)C2)C3)[C@@H]1c1ccc(CO)cc1I`, 0.511; with `CCCC[C@@H]1C[C@H]1[C@@H](NC(=O)c1cccs1)c1ccc(C(F)(F)F)cc1`, -0.195.
Compound `COC(=O)C1=CC(CCCO)=CC(C2CC2)N(C)C=C1C(=O)OC` (stereo not given) registered a composite z-score of 0.97.
`CC(=O)c1ccc(C(O)C2C=CC3C(=O)N(c4ccccc4)C(=O)C3N2Nc2ccc(C#N)cc2)cc1` (stereo not given): the composite z-score was determined as 0.759.
As for `COCCOC(=O)N1C(=O)[C@@]2(c3cc(C#CC4=CCCCC4)ccc31)[C@H](c1ccc(OCCO)cc1)N1[C@H](c3ccccc3)[C@H](c3ccccc3)OC(=O)[C@H]1[C@@H]2C(=O)NC[C@H](O)c1ccccc1`, the composite z-score is 0.326.
In turn, `CCCC[C@@H]1C[C@H]1[C@@H](NC(=O)Cc1ccccc1)c1ccc(-c2ccccc2)cc1` had a composite z-score of 0.66.
In turn, `CCCCN1CC=CC23O[C@@H]4/C=C\CCC(C)OC(=O)C4[C@H]2C(=O)N(C(CO)C(C)C)[C@@H]3C1=O` (stereo not given in full) displayed a composite z-score of 0.815.
With `CO[C@H]1O[C@H](CO)[C@@H](OC(=O)Nc2ccccc2-c2ccccc2)[C@H](OC(=O)Nc2ccc3c(c2)OCO3)[C@H]1OC(=O)Nc1ccc2c(c1)OCO2`, the composite z-score was 0.498.
`C=CCN1C(=O)[C@@]2(O[C@@H](CCn3cc([C@H](O)c4ccccc4)nn3)[C@H]([Si](C)(C)c3ccc(OC)cc3)[C@H]2C)c2cc(N3CCC3=O)ccc21`: the composite z-score worked out at 0.489.
With `C=CCN1C(=O)[C@@]2(CCS(=O)(=O)c3ccccc3)N=C(c3ccc(OCCCO)cc3)O[C@H]2c2ccccc21` the figure was 0.277; with `COC(=O)CCCCCCC(=O)Nc1ccc(NC(=O)CCCC[P+](c2ccccc2)(c2ccccc2)c2ccccc2)cc1`, -0.281.
As for `CC(CO)N1C(=O)[C@@H]2[C@H]3C(=O)OCC=C[C@H]3OC23C=CCN(C(C)(C)C)C(=O)[C@@H]13` (stereo not given in full), the composite z-score amounted to 0.852.
As for `[N-]=[N+]=Nc1ccccc1[C@@H]1OC(c2ccc(OCCCO)cc2)=N[C@]1(Cc1ccccc1)C(=O)NCC(O)CO` (stereo not given in full), the figure is 0.765; as for `CC1CC/C=C\[C@H]2OC34C=CCN(c5ccc(Cl)cc5)C(=O)[C@H]3N(CCCCCO)C(=O)[C@]4(C)C2C(=O)O1` (stereo not given in full), -0.482; as for `C=CCC(OC(C)=O)[C@@H]1[C@@H](N(Cc2cccc3ccccc23)C(=O)c2cccc3ccccc23)c2cc(OCCCO)ccc2N1C(=O)c1ccc(-c2ccccc2)cc1` (stereo not given in full), 0.115.
As for `CN1C(=O)C2C=CC(C(O)c3ccccn3)N(N(c3ccccc3)c3ccccc3)C2C1=O` (stereo not given), the composite z-score was 0.822.
Turning to `CC(C)(C)N1CC=CC23O[C@@H]4C=CCCOC(=O)C4[C@H]2C(=O)N(CCO)[C@@H]3C1=O` (stereo not given in full), the composite z-score was 0.282.
For `Cc1ccc(S[C@]2(C(=O)NCCCN(C)C)CC(=O)N(C3CCCCC3)[C@@H]2c2ccc(CO)cc2)cc1`, the composite z-score amounted to 0.228.
Consider `CCOc1cc(C(O)C2C=CC3C(=O)N(c4ccccc4)C(=O)C3N2Nc2ccc(C#N)cc2)ccc1O` (stereo not given), for which the composite z-score came to 0.877.
`COCCOC(=O)N1C(=O)[C@@]2(c3cc(C#Cc4ccc(OC)cc4)ccc31)[C@H](C(=O)Nc1nc3ccccc3s1)[C@H]1C(=O)O[C@H](c3ccccc3)[C@H](c3ccccc3)N1[C@@H]2c1ccc(OCCO)cc1` yielded a composite z-score of 0.458.
For the compound `O=C1O[C@H](c2ccccc2)[C@H](c2ccccc2)N2[C@H]1[C@@H](C(=O)NC[C@H](O)c1ccccc1)[C@]1(C(=O)Nc3ccc(C#CCCO)cc31)[C@H]2c1ccc(OCCO)cc1`, the composite z-score worked out at 0.627.
In the case of `CCC(CC)C(O)C1C=CC2C(=O)N(c3ccccc3)C(=O)C2N1Nc1ccc(C(C)C)cc1` (stereo not given), the composite z-score is 0.691.
As for `C=CCC(OC(C)=O)[C@@H]1[C@@H](N(Cc2cccc3ccccc23)C(=O)Cc2ccc(OC)cc2)c2cc(OCCCO)ccc2N1C(=O)c1ccc2ccccc2n1` (stereo not given in full), the figure is 0.189.
For the compound `C=C(C)c1cc2c(c(CCCCCC)n1)[Si](C(C)C)(C(C)C)OC2`, the composite z-score is -0.484.
Regarding `COCCOC(=O)N1C(=O)[C@@]2(c3cc(C#CC4=CCCCC4)ccc31)[C@H](c1ccccc1OCCO)N1[C@H](c3ccccc3)[C@H](c3ccccc3)OC(=O)[C@H]1[C@@H]2C(=O)Nc1nc2ccccc2s1`, the composite z-score was 0.236.
In turn, `O=C1NC(=O)C2C1C=CC(C(O)c1cccc3ccccc13)N2Nc1ccc(Cl)cc1Cl` (stereo not given) returned a composite z-score of 0.358.
Compound `CN(C)C(=O)[C@@]1(Cc2ccccc2CN=[N+]=[N-])N=C(c2ccc(OCCCO)cc2)O[C@H]1c1ccccc1CN=[N+]=[N-]` gave a composite z-score of 0.703.
